Data from PubChem BioAssay (NCATS).
Inconclusive results are not listed. A call without a number means that no potency is given here. Active and inactive are the calls of the source. Unless noted, calls follow the shape of the dose curve; as a rule, active = well fitted curve in the direction sought with a large enough effect; inconclusive = small, poorly fitted or top-dose-only effect, or another doubt; inactive = no such curve, though single readings can be large; an effect the other way counts as inactive or inconclusive.

Tests used:
[1] = Validation of Assay for Modulators of Lamin A Splicing (AID 1459; active = well fitted curve in the direction sought with a large enough effect in the signal ratio; the % refers to the signal ratio;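 also: cells exposed to compound for two days before reading; ratio rise marks activators and ratio drop marks inhibitors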)
How it was run: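 Dual-reporter HeLa S3 line (lamin A-EGFP minigene, DsRed2) treated with compounds 48 hrs, 0.5% DMSO final. Endpoint: EGFP/DsRed2 total intensity ratio from laser-scanning microplate cytometry.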

[2] = biological target: DNA repair nuclease/redox regulator APEX1 (Homo sapiens) (UniProt P27695); test: qHTS Validation Assay for Inhibitors of the Human Apurinic/apyrimidinic Endonuclease 1 (APE1) (AID 1705; also: potency is read from the fitted curve at half-maximal effect)
How it was run: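 Substrate: 50 nM final fluorophore/quencher THF-abasic duplex. Enzyme preincubated with compounds 15 min, RT. Progress derived from fluorescence difference, third minus first kinetic read.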

[3] = Counterscreen for APE1 Inhibitors: Fluorescent Dye Displacement Validation Assay (AID 1707)
How it was run: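 Compounds are scored by their ability to displace Thiazole Orange (250 nM) from a 50 nM TAMRA-tagged duplex bearing a tetrahydrofuran abasic site. Buffer is 50 mM Tris-HCl pH7.5, 50mM NaCl, 2 mM MgCl2, 0.01% Tween-20.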

[4] = Cell Viability - LYMP2-026 (AID 989);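 also: cells exposed to compound for 24 h at 37 °C; nearly all actives have a fitted effect of over 50% in size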; also: potency is read from the fitted curve at half-maximal effect
How it was run: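 Concentration-dependent loss of intracellular ATP in human lymphoblastoid cells after 24 hr at 37 C, quantified by luciferase luminescence. AC50 derived from standard Hill equation.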

[5] = Cell Viability - LYMP1-002 - Assay at 40 hr (AID 994); also: nearly all actives have a fitted effect of over 60% in size; also: potency is read from the fitted curve at half-maximal effect
How it was run: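 Viability in the human lymphoblastoid line was measured as intracellular ATP via CellTiter-Glo after 40 hr compound exposure. Tetraoctylammonium bromide served as positive control.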

[6] = biological target: Alpha-galactosidase A (Homo sapiens) (UniProt P06280); test: Counterscreen for Glucocerebrosidase Inhibitors: qHTS Assay for Human alpha-Galactosidase at pH 4.5 (AID 992)
How it was run: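 Quantitative HTS: compounds tested from 0.7 nM up to 77 uM against 2 nM enzyme with 80 uM 4-MU alpha-D-galactopyranoside. The 20 min room-temperature reaction is stopped with 1M NaOH/1M glycine, pH 10.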

[7] = biological target: alpha-glucosidase (Oryza sativa, rice) (UniProt Q653V4); test: Counterscreen for Glucocerebrosidase Inhibitors: qHTS Assay for Rice alpha-Glucosidase at pH 5.0 (AID 997)
How it was run: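 Rice alpha-glucosidase (4 nM final) with 400 uM 4-methylumbelliferyl-alpha-D-glucopyranoside in citrate buffer pH 5.0, 20 min at room temperature, stopped at pH 10; fluorescence 365/440 nm, compounds 0.7 nM–77 uM, AC50 from Hill fits.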

[8] = Cell Viability - LYMP2-024 (AID 988);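 also: cells exposed to compound for 24 hr at 37 °C; nearly all actives have a fitted effect of over 60% in size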; also: potency is read from the fitted curve at half-maximal effect
How it was run: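 Acute toxicity is measured as concentration-dependent loss of intracellular ATP in a human lymphoblastoid line treated 24 hours at 37 C. Luciferase luminescence quantifies ATP; AC50 values come from standard Hill-equation modelling.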

[9] = Cell Viability - LYMP1-002 - Assay at 24 hr (AID 993); also: potency is read from the fitted curve at half-maximal effect
How it was run: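 qHTS, LYMP1-002 lymphoblastoid, 24 h cpd, 37 C, CellTiter-Glo ATP luminescence; AC50 via Hill eq.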

Chain of Alpha-galactosidase A (Homo sapiens) (P06280 whole entry, looked up): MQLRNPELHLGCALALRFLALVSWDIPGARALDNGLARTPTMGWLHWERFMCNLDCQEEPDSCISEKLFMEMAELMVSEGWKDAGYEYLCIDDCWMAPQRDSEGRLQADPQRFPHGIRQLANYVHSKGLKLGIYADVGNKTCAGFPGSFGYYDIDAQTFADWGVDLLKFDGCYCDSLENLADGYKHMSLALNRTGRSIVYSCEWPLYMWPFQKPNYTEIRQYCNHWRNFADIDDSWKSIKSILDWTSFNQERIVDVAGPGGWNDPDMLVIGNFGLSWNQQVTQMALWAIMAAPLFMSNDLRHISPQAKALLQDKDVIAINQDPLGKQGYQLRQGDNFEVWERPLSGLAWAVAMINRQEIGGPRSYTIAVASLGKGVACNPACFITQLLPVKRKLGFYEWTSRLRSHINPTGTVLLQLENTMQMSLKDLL
Chain of DNA repair nuclease/redox regulator APEX1 (Homo sapiens) (P27695 whole entry, looked up): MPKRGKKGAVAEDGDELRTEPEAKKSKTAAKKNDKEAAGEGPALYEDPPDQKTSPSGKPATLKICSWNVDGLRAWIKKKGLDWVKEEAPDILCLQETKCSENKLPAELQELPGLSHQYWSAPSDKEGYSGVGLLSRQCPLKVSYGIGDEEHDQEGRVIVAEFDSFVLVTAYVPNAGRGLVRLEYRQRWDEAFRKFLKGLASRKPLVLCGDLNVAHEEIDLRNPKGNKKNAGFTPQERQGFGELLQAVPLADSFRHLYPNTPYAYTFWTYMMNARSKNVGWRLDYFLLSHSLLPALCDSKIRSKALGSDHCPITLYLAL

CC(=O)N[C@H](C(=O)O)C(C)(C)SN=O
outcome [1]: inactive
Potency [2]: inactive
Potency [3]: inactive

S=c1[nH]c2ccccc2s1
Potency [4]: inactive
Potency [5]: inactive

Nc1ccc(O)c(C(=O)O)c1
Potency [4]: inactive
Potency [5]: inactive

CC[C@@H](C)[C@H]1O[C@]2(CC[C@@H]1C)C[C@@H]1C[C@@H](C/C=C(\C)[C@@H](O[C@H]3C[C@H](OC)[C@@H](O[C@H]4C[C@H](OC)[C@@H](O)[C@H](C)O4)[C@H](C)O3)[C@@H](C)/C=C/C=C3\CO[C@@H]4[C@H](O)C(C)=C[C@@H](C(=O)O1)[C@]34O)O2
Potency [3]: inactive

CC(C)Cc1ccc([C@H](C)C(=O)O)cc1
outcome [6]: inactive
outcome [7]: inactive
Potency [3]: inactive

Nc1ccn([C@@H]2O[C@H](CO)[C@@H](O)[C@@H]2O)c(=O)n1
Potency [3]: inactive

NCCO
Potency [8]: inactive
Potency [4]: inactive
Potency [9]: inactive
Potency [5]: inactive

CCCOC(=O)c1ccc(O)cc1
Potency [8]: inactive
Potency [4]: inactive
Potency [9]: inactive
Potency [5]: inactive

CC(COc1ccc(/C=C/c2ccccc2)cc1)[N+](C)(C)C (stereo not given)
Potency [3]: inactive

O=C(O)c1cc(O)c(O)c(O)c1
Potency [8]: inactive
Potency [4]: inactive
Potency [9]: inactive
Potency [5]: inactive

Cc1ccc(O)c(N=Nc2ccccc2)n1
outcome [6]: inactive
outcome [7]: inactive
Potency [3]: inactive

CN1CCc2ccccc2Cc2[nH]c3ccccc3c2CC1
outcome [6]: inactive
outcome [7]: inactive
Potency [2]: inactive
Potency [3]: inactive

N=C1N=C(N)c2cc3ccccc3cc21
Potency [8]: 39.8 µM (active)
Potency [4]: 39.8 µM (active)
Potency [9]: 39.8 µM (active)
Potency [5]: 39.8 µM (active)

Nc1ccc([N+](=O)[O-])cc1O
Potency [8]: inactive
Potency [4]: inactive
Potency [9]: inactive
Potency [5]: inactive

CN1[C@@H]2CC[C@H]1CC(OC(c1ccccc1)c1ccccc1)C2 (stereo not given in full)
outcome [6]: inactive
outcome [7]: inactive

C[N+]1(C)CCC(OC(=O)C(c2ccccc2)c2ccccc2)CC1
outcome [6]: inactive
outcome [7]: inactive

c1ccc2sc(SSc3nc4ccccc4s3)nc2c1
Potency [8]: inactive
Potency [4]: inactive
Potency [9]: inactive
Potency [5]: inactive

COC1=C(OC)C(=O)c2ccccc2C1=O
outcome [6]: inactive
outcome [7]: inactive
Potency [3]: inactive

Brc1c(Br)c(Br)c2n[nH]nc2c1Br
outcome [6]: inactive
outcome [7]: inactive

Nc1nc2ccc([N+](=O)[O-])cc2s1
Potency [8]: inactive
Potency [4]: inactive
Potency [9]: inactive
Potency [5]: inactive

C=C[C@@H]1CN2CC[C@@H]1C[C@H]2[C@H](O)c1ccnc2ccc(OC)cc12
Potency [3]: inactive

COc1cc(/C=C/C(=O)CC(=O)/C=C/c2ccc(O)c(OC)c2)ccc1O
Potency [8]: 25.1 µM (active)
Potency [4]: 31.6 µM (active)
Potency [9]: 39.8 µM (active)
Potency [5]: 39.8 µM (active)

COc1ccccc1CNCCCCCCNCCCCCCCCNCCCCCCNCc1ccccc1OC
outcome [6]: inactive
outcome [7]: inactive
Potency [3]: inactive

COc1cc(CNC(=O)CCCC/C=C/C(C)C)ccc1O
Potency [8]: inactive
Potency [4]: inactive
Potency [9]: inactive
Potency [5]: inactive

O=C(O)/C=C\C(=O)O
Potency [8]: inactive
Potency [4]: inactive
Potency [9]: inactive
Potency [5]: inactive

CN(C)c1ccc(C(=C2C=CC(=[N+](C)C)C=C2)c2ccccc2)cc1
Potency [8]: 0.199 µM (active)
Potency [4]: 0.316 µM (active)
Potency [9]: 0.794 µM (active)
Potency [5]: 1 µM (active)

N#C/C(=C\c1c[nH]c2ccccc12)C(=O)c1ccc(O)c(O)c1
outcome [6]: inactive
outcome [7]: inactive
Potency [2]: inactive

C=C[C@H]1CN2CC[C@@H]1C[C@@H]2[C@@H](O)c1ccnc2ccc(OC)cc12
outcome [6]: inactive
outcome [7]: inactive

CC1(C)S[C@@H]2[C@H](NC(=O)[C@H](N)c3ccccc3)C(=O)N2[C@H]1C(=O)O
Potency [8]: inactive
Potency [4]: inactive
Potency [9]: inactive
Potency [5]: inactive

CCCCCCCCCCCCCCCCCC(=O)O
Potency [8]: inactive
Potency [4]: inactive
Potency [9]: inactive
Potency [5]: inactive

CN(C)c1ccc(N=NS(=O)(=O)O)cc1
Potency [8]: inactive
Potency [4]: inactive
Potency [9]: inactive
Potency [5]: inactive

Cn1cc(C2=C(c3ccc(Cl)cc3Cl)C(=O)NC2=O)c2ccccc21
outcome [6]: inactive
outcome [7]: inactive
Potency [2]: 35.5 µM (active)
Potency [3]: inactive

C#C[C@]1(O)CC[C@H]2[C@@H]3CCc4cc(O)ccc4[C@H]3CC[C@@]21C
Potency [8]: inactive
Potency [4]: inactive
Potency [9]: inactive

CN=c1nc(-c2ccccc2)n(-c2ccccc2)s1
outcome [6]: inactive
outcome [7]: inactive
Potency [3]: inactive

Oc1cc2c(cc1O)CN(C(=S)NCCc1ccc(Cl)cc1)CCC2
outcome [6]: inactive
outcome [7]: inactive
Potency [2]: inactive
Potency [3]: inactive

Nc1ccc(O)c([N+](=O)[O-])c1
Potency [8]: inactive
Potency [4]: inactive
Potency [9]: inactive
Potency [5]: inactive

O=c1cc(-c2ccccc2)oc2ccccc12
Potency [8]: inactive
Potency [4]: inactive
Potency [9]: inactive
Potency [5]: inactive

C#CCN1C(C)=C(C(=O)OC)C(c2cccc([N+](=O)[O-])c2)C(C(=O)OCC)=C1C (stereo not given)
Potency [3]: inactive

CCCCCC(O)c1cccc(OCc2ccc3ccccc3n2)c1 (stereo not given)
Potency [3]: inactive

CN(C)c1nc2c(Br)c(Br)c(Br)c(Br)c2[nH]1
outcome [6]: inactive
outcome [7]: inactive
Potency [3]: inactive

COc1ccccc1N1CCN(CCCCNS(=O)(=O)c2cccc3c(N(C)C)cccc23)CC1
outcome [6]: inactive
outcome [7]: inactive
Potency [2]: inactive
Potency [3]: inactive
